Screening data: PubChem, several laboratories
The list is not random: actives were taken first. Their share in the collection is about 3.1%.
TRPM1 prom inh: MITF TRPM1 promoter inhibition in SK-MEL-5 cells; SK-MEL-5 TRPM1 promoter luciferase, 24 h; inhibition, % at 12.5 µM; 330,000 tested, 0.83% active; AID 488899;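 active = mean inhibition across replicates of 60% or more, whatever share of single replicates reaches that level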
HIF-2a inh: blocks HIF-2a reporter activity | 786-0 RCC cells HIF-2a reporter, luciferase luminescence, overnight | inhibition, % at 18.8 µM | AID 624352 | 360,000 tested, 0.72% active;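 active = inhibition of the luminescence signal of 40% or more relative to plate controls, in a single-dose primary screen at 18.75 µM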
Peg3 prom inh: inhibitors of Peg3 promoter; 360,000 tested, 1.7% active; HeLa PEG-Prom luciferase reporter, luminescence, overnight; inhibition, % at 20 µM;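 active = inhibition of at least 50% at 20 µM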
CF NFkB block: inhibitors of cystic fibrosis induced NF-kB; 360,000 tested, 0.86% active; AID 588850; KKLEB NF-kB-GFP reporter, PAF-induced, GFP fluorescence overnight; inhibition, % at 5 µM;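 active = at least 50% inhibition at 5 µM, scaled per plate between neutral and stimulator controls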;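 note: PAF is a Pseudomonas aeruginosa culture filtrate used as stimulus; plate controls were PAF-stimulated DMSO wells for no effect and unstimulated DMSO wells for full effect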
KKLEB tox: counter-screen for CF NF-kB inhibitors: cytotoxicity; KKLEB CF airway cells viability, ATPlite luminescence, overnight; hits give low values; cells stimulated with P. aeruginosa culture filtrate; activity change (cytotoxicity), % at 5 µM; 360,000 tested, 0.36% active;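 active = corrected activity change at or below -50% at 5 µM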
ABHD5 PLIN5 PPI: ABHD5-PLIN5 protein interaction inhibition. Split G. princeps luciferase complementation, luminescence, 4 h. 360,000 tested, 0.78% active. inhibition, % at 4 µM. Q00G26+Q8WTS1. AID 602281;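 active = inhibition above the mean inhibition across every tested compound plus 3 SD, cut at about 22% in these data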;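 note: 0% = DMSO only wells and the 100% control is not disclosed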
Target sequence (Q00G26 whole entry, looked up): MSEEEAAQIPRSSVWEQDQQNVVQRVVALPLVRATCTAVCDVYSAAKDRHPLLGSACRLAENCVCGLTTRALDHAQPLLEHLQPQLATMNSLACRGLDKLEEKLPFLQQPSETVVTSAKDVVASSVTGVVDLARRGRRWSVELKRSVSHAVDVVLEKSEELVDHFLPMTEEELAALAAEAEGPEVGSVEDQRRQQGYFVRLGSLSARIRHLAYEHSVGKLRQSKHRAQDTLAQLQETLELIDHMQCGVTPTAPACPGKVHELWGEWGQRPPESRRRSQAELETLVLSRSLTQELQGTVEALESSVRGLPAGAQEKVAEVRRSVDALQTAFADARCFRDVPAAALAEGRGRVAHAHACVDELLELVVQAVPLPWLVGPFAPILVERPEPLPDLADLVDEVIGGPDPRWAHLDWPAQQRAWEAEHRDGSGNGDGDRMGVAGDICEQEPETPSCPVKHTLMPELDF
Target sequence (Q8WTS1 whole entry, looked up): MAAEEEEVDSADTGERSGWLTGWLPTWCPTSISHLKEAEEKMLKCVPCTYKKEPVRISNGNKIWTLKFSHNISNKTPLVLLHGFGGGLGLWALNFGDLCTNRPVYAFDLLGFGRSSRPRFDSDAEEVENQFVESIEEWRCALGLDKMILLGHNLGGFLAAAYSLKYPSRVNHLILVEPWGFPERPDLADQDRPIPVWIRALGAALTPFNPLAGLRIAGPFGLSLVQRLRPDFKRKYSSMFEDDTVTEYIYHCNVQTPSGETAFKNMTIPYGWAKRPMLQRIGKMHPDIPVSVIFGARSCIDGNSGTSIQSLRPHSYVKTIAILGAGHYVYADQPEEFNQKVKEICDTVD
Mdm2 MdmX conf: confirmation of inhibitors of human Mdm2/MdmX interaction, set 2. 740 tested, 99% active. SaOS-2 split-luciferase Mdm2/MdmX complementation, luminescence. shares compounds with HIF-2a inh. inhibition, % at 8 µM;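 active = mean inhibition of the luminescence signal across two replicates at or above 26 percent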
HIF-2a conf: HIF-2a inhibition, single concentration confirmation; 1,800 tested, 56% active; inhibition, % at 18.8 µM; 786-0 RCC cells, HIF-2a luciferase reporter luminescence, overnight; shares compounds with HIF-2a inh;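 active = mean inhibition across four replicates of at least 40 percent at the single tested concentration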
HIF-1a counter: HIF-1a inhibition counter-screen for HIF-2a hits; AID 651589; 1,800 tested, 72% active; shares compounds with HIF-2a inh; inhibition, % at 18.8 µM; MiaPaCa-2 HIF-1a luciferase reporter, desferoxamine, overnight;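 active = mean inhibition of the reporter signal across four replicates at the single tested dose of 50% or more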
Numbers without * were called inactive; x = not tested or not shown.

SMILES	TRPM1 prom inh	HIF-2a inh	Peg3 prom inh	CF NFkB block	KKLEB tox	ABHD5 PLIN5 PPI	HIF-2a conf	HIF-1a counter	others
Cn1ncc2c(O/N=C(\N)c3ccc(C(F)(F)F)cc3)ncnc21	9	94*	107*	7	-2	6	-13	-51
Cc1cccc(NC(=O)N2CCC(NC(=O)C3CCCCC3)CC2)c1	0	6	9	1	5	3	x	x
CC(=NNC(=S)Nc1ccccc1Cl)c1ccccn1	47	-200	-37	-1	8	1	x	x
O=C(CCCN1C(=O)S/C(=C\c2ccccc2)C1=O)NNC(=O)c1ccccc1O	71*	91*	18	14	-5	1	90*	97*
Cc1sc2ncnc(N3CCC(C(=O)Nc4cc(S(C)(=O)=O)ccc4Cl)CC3)c2c1C	-3	41*	33	45	-2	9	-1	74*
COC(=O)c1cc(=O)n(Cc2ccc(F)cc2)c(=Nc2ccccc2)s1	20	53*	55*	18	0	4	26	48
Cc1cc(=O)[nH]c(N=N/C(=N/Nc2ccccc2C)c2ccccc2)n1	41	-28	22	0	2	-2	x	x	Mdm2 MdmX conf=84*
O=C(CCCOc1ccc(Cl)cc1Cl)NCCc1ccccn1	1	59*	33	3	-4	5	57*	80*
N#Cc1nc(Cc2ccccc2)oc1NCc1cccnc1	1	11	-4	0	1	5	x	x
O=[N+]([O-])c1ccc(N2CCOCC2)cc1O	-3	2	10	-14	8	-1	x	x
CCCCCCCCCCCCCCCC[N+](C)(C)CC	39	59*	102*	83*	19	13	46*	98*
COC(=O)Cn1ccc(-c2ccc(Cl)cc2)c(C#N)c1=O	1	57*	-3	6	-2	0	4	2
O=C(Nc1cccc(NC(=O)c2ccccc2)n1)c1ccccc1	4	-79	-51	-1	1	0	x	x
COC(=O)COc1ccc(-c2nccc(-c3ccccn3)n2)cc1	22	71*	-50	-6	2	0	91*	64*
O=C(CCN1C(=O)/C(=C\c2cccs2)SC1=S)NC1=NCCS1	-14	10	-1	2	-2	-1	x	x
Cc1ccc(Nc2nc(N)c3ccccc3n2)cc1Cl	2	-106	-87	1	-46	3	x	x
CCOc1ccc(/C=N/n2cnnc2)cc1	2	9	13	3	9	6	x	x
O=C(CCSCc1ccc(Cl)cc1)NCc1cccs1	7	6	14	-11	0	-6	x	x
N/C(=N\OC(=O)/C=C/c1ccccc1)c1ccccn1	-43	-183	-58	10	-4	0	x	x
COC(=O)c1sccc1Oc1c(Cl)cccc1[N+](=O)[O-]	-3	13	4	12	-2	-1	x	x
CCOC(=O)c1c(C)[nH]c(C(=O)Nc2ccc(NC(C)=O)cc2)c1C	16	88*	2	3	4	1	96*	84*
Cc1cccc(C)c1Nc1ncnc(N)c1[N+](=O)[O-]	5	6	0	4	4	2	x	x
COc1ccccc1-c1cc(C(F)(F)F)nc(S(=O)(=O)CCCC(=O)N2CCOCC2)n1	80*	83*	103*	90*	-79*	14	48*	104*
COC(=O)c1cc(=O)n(CCc2ccc(OC)c(OC)c2)c(=Nc2ccc(F)c(Cl)c2)s1	7	75*	99*	27	-8	5	23	96*
Cn1nc(C(=O)NCC(=O)Nc2ccc(F)c(F)c2F)c2ccccc2c1=O	-13	0	-7	0	-4	3	x	x
SMILES	TRPM1 prom inh	HIF-2a inh	Peg3 prom inh	CF NFkB block	KKLEB tox	ABHD5 PLIN5 PPI	HIF-2a conf	HIF-1a counter	others
CC(=O)c1ccccc1NC(=O)CN1C(=O)NC2(CCCCCCC2)C1=O	9	14	-22	8	1	6	x	x
COCCn1c(SCC(=O)Nc2sccc2C(N)=O)nnc1-c1ccncc1	14	14	4	0	0	5	x	x
Cc1sc2ncnc(Sc3nnnn3-c3ccc(Cl)cc3)c2c1C	73*	41*	88*	84*	-57*	5	1	102*	Mdm2 MdmX conf=103*
Cc1c(-n2c(O)c(C3=c4ccccc4=NC3=O)sc2=O)c(=O)n(-c2ccccc2)n1C	4	6	7	-10	9	-4	x	x
O=C(Nc1ccc(OCc2ccccc2Cl)cc1)c1cccnc1	31	48*	8	7	-3	-5	83*	89*
O=C1OC(c2ccccc2)/C(=C(/O)c2ccc(Cl)cc2)C1=O (stereo not given)	-2	-4	-10	1	-2	16	x	x
CCc1ccc(-c2nc(CS(=O)CC(=O)NCc3ccccc3)c(C)o2)cc1 (stereo not given)	32	50*	53*	-3	0	-3	45*	55*
CN(C)c1nc(C=C(C#N)C#N)c(Cl)n1-c1ccc(F)cc1	101*	91*	110*	86*	-96*	2	92*	92*
CCC(C)[C@H](NC(=O)N1CCC(C)CC1)C(=O)OC (stereo not given in full)	-2	17	11	-1	7	-2	x	x
CCc1ccc(-c2nc(CSCC(=O)NCc3ccco3)c(C)o2)cc1	36	40*	14	-10	-5	2	44*	39
O=C(Cc1ccc(Br)c2ccccc12)N/N=C/c1ccccn1	11	28	31	2	-4	-4	x	x
